Measurements reported in PMC4336329 (PLoS ONE, 2015).
The campaign covered roughly 310,000 compounds. About 14,000 (4.5%) showed an effect of 50% or more. The effect is printed as a negative number. The entries come from a sample that favours strong results as a whole.

molecular target: human ether-à-go-go-related gene (hERG) potassium channel (human, UniProt Q12809); test: primary screen, population patch clamp on CHO cells stably expressing hERG; higher = less effect of the substance
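Further: peak tail current of the secondary pulse compared with the same well before compound.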

human ether-à-go-go-related gene (hERG) potassium channel, sequence (Q12809 whole entry, looked up): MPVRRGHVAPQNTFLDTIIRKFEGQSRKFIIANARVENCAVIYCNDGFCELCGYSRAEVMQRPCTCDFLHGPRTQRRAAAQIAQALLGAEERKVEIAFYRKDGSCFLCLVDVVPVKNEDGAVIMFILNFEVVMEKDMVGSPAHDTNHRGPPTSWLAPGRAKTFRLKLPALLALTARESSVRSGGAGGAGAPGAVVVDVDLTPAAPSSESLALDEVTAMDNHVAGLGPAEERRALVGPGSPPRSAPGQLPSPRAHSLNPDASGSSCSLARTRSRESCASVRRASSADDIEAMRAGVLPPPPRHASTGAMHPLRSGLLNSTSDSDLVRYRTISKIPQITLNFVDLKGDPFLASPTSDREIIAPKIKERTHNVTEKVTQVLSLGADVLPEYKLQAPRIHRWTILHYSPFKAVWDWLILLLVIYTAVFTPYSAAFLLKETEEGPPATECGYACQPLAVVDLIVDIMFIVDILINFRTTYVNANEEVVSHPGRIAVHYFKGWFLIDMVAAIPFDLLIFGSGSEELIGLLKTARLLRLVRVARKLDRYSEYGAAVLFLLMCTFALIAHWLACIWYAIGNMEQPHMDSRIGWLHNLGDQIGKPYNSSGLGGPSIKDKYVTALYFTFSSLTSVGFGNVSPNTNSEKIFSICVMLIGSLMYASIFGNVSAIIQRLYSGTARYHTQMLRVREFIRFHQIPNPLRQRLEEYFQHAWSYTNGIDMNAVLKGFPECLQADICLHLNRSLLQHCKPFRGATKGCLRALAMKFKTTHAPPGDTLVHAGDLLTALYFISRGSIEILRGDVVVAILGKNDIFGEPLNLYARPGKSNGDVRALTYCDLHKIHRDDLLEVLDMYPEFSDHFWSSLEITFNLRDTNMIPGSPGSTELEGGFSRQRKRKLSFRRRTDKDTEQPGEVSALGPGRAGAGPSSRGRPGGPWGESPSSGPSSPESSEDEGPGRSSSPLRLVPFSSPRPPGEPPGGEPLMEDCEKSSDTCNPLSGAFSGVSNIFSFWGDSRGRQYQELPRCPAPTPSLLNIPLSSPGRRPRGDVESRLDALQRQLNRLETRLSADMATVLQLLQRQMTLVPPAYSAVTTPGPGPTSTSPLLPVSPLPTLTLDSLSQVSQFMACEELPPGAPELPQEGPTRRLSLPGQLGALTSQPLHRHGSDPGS

Structure (SMILES) | hERG current change (%, negative = inhibition) at 10uM [%]
Cc1ccc(C(=O)Nc2ccc3c(c2)nc(CCNC(=O)c2ccco2)n3C)cc1 | 8.06
COc1ccc2c(Cl)c(C(N)=O)sc2c1 | 1.91
O=C(c1ccco1)N1CCN(c2ccc(Cl)c(Cl)c2)CC1 | -29.7
CN1CCc2c(sc(NC(=O)C3CCCCC3)c2C(N)=O)C1.Cl | 2.22
CC(C)(C)C(=O)COC(=O)c1cc(-c2ccncc2)nc2ccccc12 | -8.43
CC1(C)Cc2c(C#N)c(N3CCN(C(=O)c4ccco4)CC3)nc(-c3ccco3)c2CS1 | -21.6
Cc1cc(C)cc(NC(=O)C(OC(=O)c2ccc(NC(=O)CC#N)cc2)c2ccccc2)c1 (stereo not drawn) | -6.68
COc1ccc(C(=O)NC(=S)Nc2ccc(S(=O)(=O)Nc3cc(OC)ncn3)cc2)cc1 | 15.4
CCN1CCN(CCCOc2ccc(Cl)cc2Br)CC1.O=C(O)C(=O)O | -69
O=C(NCc1cccnc1)/C(=C/c1ccccc1)NC(=O)c1ccccc1 | -34.5
Cc1ccc2c(COC(=O)c3ccc(NC(=O)CC#N)cc3)cc(=O)oc2c1C | 3.63
Cc1cc([N+](=O)[O-])nn1CC(=O)Nc1cnc2ccccc2c1 | -81.1
COc1cccc(C2CC(c3c(F)cccc3Cl)n3nc(N)nc3N2)c1 (stereo not drawn) | -2.6
Cc1ccc(S(=O)(=O)N/N=C/c2ccc(C(=O)O)cc2)cc1 | 15.2
CCOC(=O)CC(NC(=O)c1cc2cc(Br)ccc2oc1=O)c1cccc([N+](=O)[O-])c1 (stereo not drawn) | -27.5
O=C(NCCO)c1nc(C(=O)c2ccccc2)c2ccccc2n1 | 15.9
Cc1nc(CCNC(=O)CC2C(=O)NCCN2Cc2ccoc2)nc2c1CCCC2 (stereo not drawn) | -36.7
COc1ccc(-c2[nH]ncc2CNC(C)CCn2cccn2)cc1F (stereo not drawn) | -2.23
COc1ccc(C2c3ccc4ccccc4c3Oc3ncn(Cc4ccco4)c(=N)c32)cc1OC (stereo not drawn) | -62.9
CCOc1ccc2oc(C(=O)NCc3ccccc3CN3CCCC3)c(C)c2c1 | -66.2
COc1ccc(C(CC(=O)Nc2cc(OC)cc(OC)c2)n2cccc2)cc1 (stereo not drawn) | 2.58
Cc1ccc2c(c1)C(c1ccccc1)N(C(=O)c1ccc(Br)o1)CC(=O)N2 (stereo not drawn) | -56.9

Structure (SMILES) | hERG current change (%, negative = inhibition) at 10uM [%]
COc1ccc(N2CC(C(=O)Nc3ccccc3C(=O)NCc3ccco3)CC2=O)cc1 (stereo not drawn) | -42
CC(Oc1ccccc1)C(=O)N1CCC2(CC1)Oc1ccc(F)cc1C(=O)C21CC(c2cccnc2)=NO1 (stereo not drawn) | -20.5
COc1ccc(N2CCN(C(=O)C(=O)c3c(C)[nH]c4ccccc34)CC2)cc1 | -14.1
Cc1[nH]oc(=O)c1N=Nc1ccc2[nH]c(=O)[nH]c2c1 | 7.93
CCC(=O)N1CCN(c2nc(C)nc3sc(C)c(C)c23)CC1 | -62
COc1cccc(C(=O)N2CCN(CCCc3ccccc3)CC2)c1OC.O=C(O)C(=O)O | -46.7
CC(=O)c1c(C(C)=O)c(C)n(Cc2ccc3c(c2)OCO3)c1C | -9.41
O=C(COc1ncnc2cc([N+](=O)[O-])ccc12)NC1CCCCC1 | -2.76
COc1cc(C=O)ccc1OCCSc1ccc(C)cc1 | -3.13
Cc1nc(N2CCCCCC2)c2ccccc2n1.Cl | -51.5
CCCC(=O)Nc1ccc2c(c1)nc1n2CCOC1 | 6.13
Cc1cc(OCC(O)CN2CCN(c3ccccn3)CC2)cc(C)c1Cl.Cl (stereo not drawn) | -0.237
CCCn1[nH]cc(SC)c(=O)c1=O | -5.83
O=C(Cc1ccccc1)Nc1ccc(NC(=O)c2ccc(Br)cc2)cc1 | 15.4
CN1C2CCC1CC(OC(=O)c1ccc(Cl)cc1)C2.Cl (stereo not drawn) | -48.9
Cc1cc(NCCCn2ccnc2)n2nc(-c3ccc(F)cc3)cc2n1 | -14
O=C(NCCCOc1cccc(CN2CCCCC2)c1)c1ccc(Cl)c(Cl)c1.O=C(O)C(=O)O | -60.8
COc1ccc(CCNC(=O)c2ccc3ccccc3n2)cc1 | -5.65
NC(=O)[C@@H]1CCCN1Cc1nc(-c2ccc(C(F)(F)F)cc2)no1 | -5.68
CC(=O)N1CCN(Cc2nc3cc(NC(=O)c4ccc(F)cc4)ccc3n2C)CC1 | -8.9
Cl.O=C1c2ccccc2C(=O)N1CC#CCN1CCN(C2CCCCC2)CC1 | -40.8
CCOc1cc(NS(=O)(=O)c2ccc(NC(C)=O)cc2)c(OCC)cc1NC(=O)C(C)C | 10.3

Structure (SMILES) | hERG current change (%, negative = inhibition) at 10uM [%]
O=C(Nc1sc2c(c1C(=O)O)CCCC2)c1ccccc1Cl | 11.9
Cl.O=C(NCC(c1cccs1)N1CCOCC1)c1ccc(Cl)s1 (stereo not drawn) | -21.6
CC(C(=O)OCC(=O)Nc1ccc(S(=O)(=O)N2CCCCC2)cc1)N1C(=O)c2ccccc2C1=O (stereo not drawn) | -16.4
CCN(CC)CCNC(=O)c1sc2nc(-c3ccccc3)cn2c1C | -67.4
Cl.N=c1sccn1CC(=O)Nc1ccc(S(=O)(=O)N2CCOCC2)cc1 | -5.32
Cc1cc(C(=O)Nc2ccc(F)cc2C)n(-c2ccccc2)n1 | 12.6
Cc1ccn(CCNC(=O)C2CCC(=O)N(CCc3ccc(Cl)cc3)C2)n1 (stereo not drawn) | -55.3
CCOc1ccc(CN(C)CC(=O)NCc2ccccc2Cl)cc1 | -89.1
COc1ccc(S(=O)(=O)N2CCCC(C(=O)Nc3ccc(NC(=O)c4ccccn4)cc3)C2)cc1 (stereo not drawn) | 4.17
CCN(CC)S(=O)(=O)c1ccc(NC(=O)CSc2ncnc3ccccc23)cc1 | -8.71
COC(=O)c1cc(S(=O)(=O)NCC2CCN(CCc3cccs3)CC2)c[nH]1 | -51.1
CCCCNC(=O)N1CCN(c2ncccn2)CC1 | 3.43
COCCn1c(SCC(=O)N2CC(=O)Nc3ccccc32)nc2ccccc21 | -2.29
Clc1ccc(Cl)c(OCCN2CCCC2)c1 | -38.8
CCn1nc(C)cc1C(=O)N1CCCC(N(C)CCc2ccc(OC)c(OC)c2)C1 (stereo not drawn) | -16.2
Cc1cccc(NC(=O)c2c(C)nc3ccccn23)c1 | -0.935
CCOC(=O)C(CCCOc1ccc(C)cc1)C(=O)OCC | -8.52
CCOC(=O)C1C(=O)NC(N2CCCCC2)=NC1c1ccco1 (stereo not drawn) | 8.22
CCOC(=O)C1=C(C)N=C2SC(C)C(=O)N2C1c1cccc(F)c1 (stereo not drawn) | -3.16
CCOC(=O)c1cn(CC)c2cc(F)c(F)cc2c1=O | 3.48
CC(C)C(c1nnnn1Cc1ccc2c(c1)OCO2)N1CCN(c2ccccc2)CC1 (stereo not drawn) | 23.1
CCn1c(SCC(=O)N/N=C/C=C\c2ccco2)nc2ccccc21 | -9.42

Structure (SMILES) | hERG current change (%, negative = inhibition) at 10uM [%]
O=C(CN1CCN(c2ccccn2)CC1)Nc1cccc(F)c1 | 5.56
O=C(c1cc2ccccc2oc1=O)N(Cc1ccc2c(c1)OCO2)Cc1ccco1 | -59.3
CCC(c1nnnn1Cc1cccs1)N1CCN(C(=O)c2ccco2)CC1 (stereo not drawn) | -36.5
CC1CCN(CC#CCOc2ccc(Cl)cc2)CC1.O=C(O)C(=O)O | -5.81
Cc1ccc(N2CCN(/N=C/C(Cl)=C/c3ccccc3)CC2)cc1 | -5.13
Cc1ccc(SCC(=O)NCCCN2CCOCC2)cc1 | 15
CCCOC(=O)c1ccc(NS(=O)(=O)c2cccs2)cc1 | -6.88
N=c1c(C(=O)NCC2CCCO2)cc2c(=O)n3ccccc3nc2n1C1CCCC1 (stereo not drawn) | -76.9
CCOc1ccc(CNC(=O)c2ccc(Sc3ccc(Cl)cc3)c(NC(C)=O)c2)cc1 | -8.57
Cc1ccc(Cl)cc1NC(=O)CN1CCN(C(=O)C2CCCO2)CC1 (stereo not drawn) | -29.8
COc1ccc(OCC(=O)Nc2ccc3c(c2)nc(CCNC(C)=O)n3C)cc1 | 13.1
Cl.NCCC(=O)N1c2ccccc2Sc2ccc(Cl)cc21 | -10.8
Cc1cccc(/C=N/NC(=O)CN2CCCCCCC2)c1 | -45.9
Nc1ccc(C2(c3ccc(N)cc3)OC(=O)c3ccccc32)cc1 | -6.43
O=C(CSc1nc2ccccc2nc1N1CCOCC1)N1CCN(c2ccccc2)CC1 | -39.2
CC(C)=Cc1oc2ccc([N+](=O)[O-])cc2c1N1CC(C)OC(C)C1 (stereo not drawn) | 18.7
COc1ccccc1C(=O)N1CC(=O)Nc2ccc(C)cc2C1c1ccc(F)cc1 (stereo not drawn) | -38.6
Cc1ccc(S(=O)(=O)N2CCN(C(=O)C3CCN(C(=O)c4ccc(F)cc4)CC3)CC2)c(C)c1 | -55.7
COC(=O)C(NC(=O)c1ccc(F)cc1)(Nc1ncc(S(=O)(=O)c2ccc([N+](=O)[O-])cc2)s1)C(F)(F)F (stereo not drawn) | -52.9
CCCCOc1ccc(C(=O)N/C(=C/C=C/c2ccccc2)C(=O)NCCCO)cc1 | -28.7
COc1ccc(C/C(N)=N/OC(=O)C(c2ccccc2)c2ccccc2)cc1OC | -14.5
